Source: PubChem BioAssay (several laboratories)
Sampled rows, rich in hits. Any-hit rate of the full collection: about 5.9%.
HSF1 inh – HSF1 inhibition | NIH3T3-HGL HSE-luciferase, MG132-induced, luminescence 8 h; active compounds read low | 300,000 tested, 0.77% active | activity change, negative = inhibition, % at 7.5 µM (by protocol);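 active = more than half of replicate wells show activity change below -50%, luminescence cut by over half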;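 note: luciferase reports HSF-1 transcriptional activity via heat shock element; 0% = median of DMSO wells and -100% = zero luminescence signal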
FXN GAA850 act – frataxin GAA850 promoter activation; HEK293 lucGAA850 FXN promoter luciferase reporter, 24 h; percent of 10 µM SAHA response; activation, % at 6 µM; 360,000 tested, 0.56% active;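 active = activation above the average of all compounds screened plus 3 SD, cutoff fixed separately per campaign, cut at about 7.5% in these data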;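 note: 0% = DMSO wells and 100% = 10 µM SAHA wells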
HSF-1 act – increases HSF-1 driven luciferase reporter signal | activation, % at 9 µM | NIH3T3-HGL HSF-1 luciferase reporter, MG132, 8 h; 100% = twice DMSO control signal | AID 504408 | 300,000 tested, 1.7% active;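 active = mean replicate activation of at least 50% with a set share of replicates each reaching 50%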;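 note: 0% = median of the neutral control wells and 100% = twice that signal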
AHR activator – activates the human aryl hydrocarbon receptor; P35869; AHR-responsive luciferase reporter cells, luminescence; activation, % at 5 µM; 320,000 tested, 2.5% active; AID 2796; in the data active = activation above about 47%;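 note: 0% = vehicle wells and 100% = reference agonist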
HSP90 refold inh – HSP90 refolding inhibition in rabbit reticulocyte lysate; luciferase refolding luminescence, 3 h; inhibition, % at 5.6 µM; 290,000 tested, 0.91% active; AID 1789;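 active = inhibition above the screen-wide mean plus 3 SD, computed separately per campaign, cut at about 16% in these data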;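 note: 0% = DMSO wells and 100% = 60 µM geldanamycin wells; inhibitors lower the luminescence because luciferase stays unfolded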
NR0B1 inh – inhibits human nuclear receptor DAX1. P51843. HEK293 Gal4-DAX1 luciferase reporter, luminescence. inhibition, % at 6.75 µM. 340,000 tested, 0.99% active. AID 504766;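 active = inhibition above the mean over all tested compounds plus 3 SD, cut at about 4.2% in these data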;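 note: 0% = DAX1-transfected cells with DMSO and 100% = empty-vector control cells with DMSO; inhibition shows as a rise in luminescence from relieved DAX1 repression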
* = called active by the depositor.

For Cc1ccnc2nc(C(=O)OCC(=O)c3ccc(NC(=O)CC(C)C)cc3)nn12 the results were FXN GAA850 act 1, AHR activator 0 and NR0B1 inh 5.5*.
`O=C(CNC(=O)c1ccco1)Nc1ccc2c(c1)OCCO2` gave HSF1 inh -67*, FXN GAA850 act -5, HSF-1 act -70, AHR activator 17 and NR0B1 inh 0.
Screening Cc1cc2nc(Sc3c([N+](=O)[O-])nc(C)n3Cc3ccccc3)[nH]c2cc1C returned HSF1 inh 77, FXN GAA850 act -2, HSF-1 act 95*, AHR activator 21, HSP90 refold inh 6 and NR0B1 inh -1.
Screening O=c1c(=Nc2ccccc2O)c(=O)c2ccccc12 returned HSF1 inh 20, FXN GAA850 act 6, HSF-1 act 55*, AHR activator 2, HSP90 refold inh 8 and NR0B1 inh 0.
For CCOc1ccccc1Nc1ncnc2ccccc12 the results were HSF1 inh 0, FXN GAA850 act -5, HSF-1 act -6, AHR activator 10, HSP90 refold inh -1 and NR0B1 inh -1.
Screening O=C(NCc1nnc2c(C(F)(F)F)cc(Cl)cn12)c1ccc2c(c1)OCO2 returned HSF1 inh 0, FXN GAA850 act 0, HSF-1 act 9, AHR activator 52*, HSP90 refold inh 0 and NR0B1 inh 0.
COc1cccc(C(N)c2nc(-c3cc(F)cc(F)c3)cs2)c1 (stereo unspecified) was read as FXN GAA850 act 0.
O=Cc1ccc(-c2ccc(F)cc2)o1 was read as HSF1 inh -3, FXN GAA850 act 1, HSF-1 act 20, AHR activator 1, HSP90 refold inh 2 and NR0B1 inh -1.
For O=C(NC(=S)NCCC1=CCCCC1)c1ccco1 the results were HSF1 inh 27, FXN GAA850 act 3, HSF-1 act 62*, AHR activator 5, HSP90 refold inh 0 and NR0B1 inh 2.
Screening COc1cccc(CN2CCc3[nH]c(=S)[nH]c(=O)c3C2)c1 returned HSF1 inh 20, FXN GAA850 act -1, HSF-1 act 44, AHR activator 0, HSP90 refold inh 2 and NR0B1 inh 0.
CC1(Cc2ccccc2OC(F)(F)F)C(=O)Nc2c(Cl)ccc(Cl)c21 (stereo unspecified) was read as FXN GAA850 act 0.
For Cc1ccc(C(=O)Nc2nccc(C)n2)cc1 the results were HSF1 inh 3, FXN GAA850 act 2, HSF-1 act -4, AHR activator 7, HSP90 refold inh 0 and NR0B1 inh 4.8*.
For CCOc1ccccc1NC(=O)c1cc(SC)ccc1Cl the results were FXN GAA850 act -2, AHR activator 72*, HSP90 refold inh 2 and NR0B1 inh -2.
CCN(CC)c1ccc(/C=N/NC(=O)c2cc3ccccc3[nH]2)cc1 was read as HSF1 inh -6, FXN GAA850 act 4, HSF-1 act -8, AHR activator 58*, HSP90 refold inh 0 and NR0B1 inh 0.
For COc1ccc(C2N(C(C)=O)CCCN2S(=O)(=O)c2ccc(C)cc2)cc1 (stereo unspecified) the results were HSF1 inh 3, FXN GAA850 act -2, HSF-1 act -1, AHR activator 3, HSP90 refold inh -6 and NR0B1 inh -2.
`Cc1ccc(NC(=O)COC(=O)C2CC3C=CC2C3)cc1S(=O)(=O)N1CCCCC1` (stereo unspecified) gave HSF1 inh 33, FXN GAA850 act -1, HSF-1 act 63*, AHR activator -2, HSP90 refold inh -2 and NR0B1 inh -1.
Screening Cc1ccccc1C(=O)N(Cc1cccs1)C1CCS(=O)(=O)C1 (stereo unspecified) returned HSF1 inh -6, FXN GAA850 act 2, HSF-1 act -17, AHR activator -1, HSP90 refold inh -2 and NR0B1 inh 0.
COc1ccccc1C(=O)Nc1nc2cc3c(cc2s1)OCO3 was read as HSF1 inh 27, FXN GAA850 act 6, HSF-1 act 54*, AHR activator 44, HSP90 refold inh 2 and NR0B1 inh 4.
For CC(=O)N(/N=C1\Sc2ccccc2C1=O)c1ccccc1 the results were FXN GAA850 act 4, HSP90 refold inh 11 and NR0B1 inh 2.
Screening Cc1ccc(-n2ncc3c(NCc4ccc5c(c4)OCO5)ncnc32)c(C)c1 returned HSF1 inh -55*, FXN GAA850 act 2, HSF-1 act -62, AHR activator 5, HSP90 refold inh 2 and NR0B1 inh -1.
Screening CCOC(=O)Cc1c(C)nc2c(-c3ccc(Cl)cc3)c(C)[nH]n2c1=O returned HSF1 inh 3, FXN GAA850 act 0, HSF-1 act 1, AHR activator 5, HSP90 refold inh 0 and NR0B1 inh 1.
Screening CC(NC(=O)COc1ncnc2cc([N+](=O)[O-])ccc12)c1ccccc1 (stereo unspecified) returned HSF1 inh 1, FXN GAA850 act 1, HSF-1 act -1, AHR activator 2, HSP90 refold inh -1 and NR0B1 inh 0.
`O=C1COc2cc(O)ccc21` gave FXN GAA850 act 0 and NR0B1 inh 1.
`CCn1c(SCC(=O)Nc2ccc3c(c2)OCO3)nnc1C1CC1` gave HSF1 inh -9, FXN GAA850 act 0, HSF-1 act -1, AHR activator 20, HSP90 refold inh -1 and NR0B1 inh 4.9*.
Screening O=C(Nc1ccc(Nc2ccccc2)cc1)c1cccc(F)c1 returned HSF1 inh 41, FXN GAA850 act 3, HSF-1 act 67*, AHR activator -2, HSP90 refold inh -9 and NR0B1 inh 1.
`O=C(CCS(=O)(=O)c1ccccc1)Nc1nc2cc3c(cc2s1)OCO3` gave HSF1 inh -8, FXN GAA850 act 1, HSF-1 act 26, AHR activator 30, HSP90 refold inh 1 and NR0B1 inh 4.9*.
For CCNC(=S)N(Cc1ccco1)Cc1cc2cc3c(cc2[nH]c1=O)OCCO3 the results were HSF1 inh 33, FXN GAA850 act 2, HSF-1 act 62*, AHR activator 71*, HSP90 refold inh 2 and NR0B1 inh 0.
Screening CCCS/C(N)=N/N=C/c1ccccc1O returned HSF1 inh 13, FXN GAA850 act 7, HSF-1 act 56*, AHR activator 4, HSP90 refold inh -1 and NR0B1 inh 4.
For CCOC(=O)CC(=O)CSc1nc2c(sc(=S)n2-c2ccc(OCC)cc2)c(=O)[nH]1 the results were HSF1 inh -9, FXN GAA850 act -3, HSF-1 act 0, AHR activator 0, HSP90 refold inh 0 and NR0B1 inh -2.
`CCCn1nc([N+](=O)[O-])c(C(C#N)c2nc3ccccc3o2)c(Cl)c1=O` (stereo unspecified) gave HSF1 inh 76, FXN GAA850 act -1, HSF-1 act 97*, AHR activator 11, HSP90 refold inh 0 and NR0B1 inh -2.
